PubChem BioAssay (NCI)
Compounds without any hit were thinned out: in the full panel of roughly 83,000, 20% have a hit.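 Growth was measured after 48 h exposure to one concentration of compound in 96-well plates. Values under 10 count as active.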 The source made the active and inactive calls.

Legend:
Assay in all cases: NCI-60 one-dose screen, 48 h (100 = growth as untreated, 0 = no growth, -100 = all killed)
[1] = tested on: NCI-H23 lung; details: 10 µM unless noted
[2] = tested on: NCI-H226 lung; details: 10 µM unless noted
[3] = tested on: NCI-H322M lung; details: 10 µM unless noted
[4] = tested on: HOP-62 NSCLC; details: 10 µM unless noted
[5] = tested on: NCI-H460 lung; details: 10 µM unless noted
[6] = tested on: HOP-92 NSCLC; details: 10 µM unless noted
[7] = tested on: NCI-H522 lung; details: 10 µM unless noted
[8] = tested on: 786-0 renal; details: 10 µM unless noted
[9] = tested on: COLO 205 colon; details: 10 µM unless noted
[10] = tested on: DU-145 prostate; details: 10 µM unless noted
[11] = tested on: K-562 leukemia; details: 10 µM unless noted
[12] = tested on: MALME-3M melanoma; details: 10 µM unless noted
[13] = tested on: MDA-MB-231 breast; details: 10 µM unless noted
[14] = tested on: RXF 393 renal; details: 10 µM unless noted
[15] = tested on: SF-268 CNS; details: 10 µM unless noted
[16] = tested on: SF-295 CNS; details: 10 µM unless noted
[17] = tested on: SF-539 CNS; details: 10 µM unless noted
[18] = tested on: UACC-257 melanoma; details: 10 µM
[19] = tested on: M14 melanoma; details: 10 µM unless noted
[20] = tested on: A549/ATCC NSCLC; details: 10 µM unless noted

Measured: growth

O=S(=O)(NCCCNc1nccc(-c2c(-c3ccccc3)nc3sccn23)n1)c1ccc(F)cc1
inactive: [1] 38% | [2] 24.2% | [3] 68.3% | [4] 89% | [5] 47.9% | [6] 86.9% | [7] 38.4% | [8] 44.8% | [9] 17.9% | [10] 44.8% | [11] 26.4% | [12] 67.9% | [13] 58.4% | [14] 47.2% | [15] 51% | [16] 29.8% | [17] 82% | [18] 71.3% | [19] 35%

C=C1C(=O)O[C@H]2[C@H](O)[C@@H](C)CCC/C(C)=C/CC[C@@]3(C)O[C@@H]3C[C@@H]12
inactive: [1] 95.3% | [2] 80.9% | [3] 81% | [4] 96.3% | [5] 91.4% | [6] 58% | [8] 93.7% | [9] 90.7% | [10] 99.4% | [11] 79.2% | [12] 72% | [13] 77.9% | [14] 53.1% | [15] 96.1% | [16] 89.4% | [17] 84.2% | [18] 56.9% | [19] 92.8%
active: [7] -17.3%

COc1cccc(-c2nc3sccn3c2-c2ccnc(NCCCNS(=O)(=O)c3ccccc3)n2)c1
inactive: [1] 36.1% | [2] 23.3% | [3] 75.3% | [4] 119% | [5] 53.7% | [6] 56.5% | [7] 27.3% | [8] 62.6% | [9] 21.3% | [10] 52.1% | [11] 25.5% | [12] 36.4% | [13] 59.5% | [14] 67.1% | [15] 62.7% | [16] 55% | [17] 70.4% | [18] 65.7% | [19] 25.2%

O=[N+]([O-])c1cc(S(=O)(=O)OCC2CO2)ccc1Cl (stereo not given)
inactive: [1] 96% | [2] 110% | [3] 82.2% | [4] 111% | [5] 109% | [6] 125% | [7] 85.9% | [20] 101% | [8] 106% | [10] 101% | [12] 98.1% | [13] 132% | [14] 103% | [15] 94.3% | [16] 101% | [17] 106% | [18] 100% | [19] 95.1%

CC(=O)Nc1ccc(S(=O)(=O)N2C(=O)CCC2C(=O)Nc2ccc(Br)cc2)cc1 (stereo not given)
inactive: [1] 21.9% | [2] 50.2% | [3] 31.8% | [4] 45.6% | [5] 21.2% | [6] 11.8% | [8] 57.8% | [10] 44.2% | [13] 34.4% | [14] 57.4% | [15] 47.6% | [16] 13.1% | [17] 42.1% | [18] 30.4% | [19] 36.9%
active: [7] -7.58% | [9] 6.33% | [11] 0.475%

COc1ccc(S(=O)(=O)NCCNc2nccc(-c3c(-c4ccccc4)nc4sccn34)n2)cc1
active: [9] 1.41%
inactive: [1] 37% | [2] 13.2% | [3] 45.9% | [4] 64.4% | [5] 23.6% | [6] 48.9% | [7] 41% | [8] 32% | [10] 20.2% | [11] 18.5% | [12] 60.9% | [13] 36.6% | [14] 30.8% | [15] 20.5% | [16] 16.6% | [17] 45.3% | [18] 46%

Cc1ccc(Cn2c(-c3cccs3)nc3ccccc32)cc1
inactive: [1] 96.2% | [2] 77.3% | [3] 92% | [4] 105% | [5] 88% | [6] 72.5% | [7] 85.1% | [8] 99% | [9] 110% | [10] 110% | [12] 120% | [13] 96.2% | [14] 92.5% | [15] 104% | [16] 72% | [17] 102% | [18] 89.9% | [19] 107%
active: [11] 5.16%

CCN1C(=O)/C(=c2\sc3n(c2=O)C2C(NN=3)N(CC)C(=S)N2CC)c2ccccc21 (stereo not given)
inactive: [1] 101% | [2] 92.3% | [3] 103% | [4] 79.2% | [5] 107% | [6] 99.2% | [7] 91.9% | [8] 99.5% | [9] 103% | [10] 115% | [11] 98% | [12] 93.2% | [13] 96.3% | [15] 90.2% | [16] 100% | [17] 96.3% | [19] 96.2%

Cc1cc(C)c2c(=O)[nH]c(SCC(=O)Nc3cccc(S(=O)(=O)N(C)C)c3)nc2n1
inactive: [1] 104% | [2] 91.9% | [3] 122% | [4] 97.8% | [5] 107% | [6] 88.3% | [7] 96.3% | [8] 93.2% | [9] 90.9% | [10] 101% | [11] 94.1% | [12] 95.8% | [13] 87.6% | [14] 58.4% | [15] 114% | [16] 139% | [17] 97.3% | [19] 100%
